# Records with an inconclusive call do not appear. Calls of active or inactive are those of the source. The calls were made as follows: active = hit-call score of the fitted dose curve at least 0.9, where 1 is the maximum; inconclusive = response in the unintended direction; inactive = score below 0.9.
# What was measured:
# [1] = target: sheep Cyclooxygenase-2 (Cox2), PTGS2 (gene 443460) (UniProt P79208); assay: NVS_ENZ_oCOX2: NovaScreen (NVS) Enzymatic Assay for sheep Cyclooxygenase-2 (Cox2) (AID 2283231)
# Procedure, shortened: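 Enzyme extracted from ovine placenta tested cell-free; activity read colorimetrically by absorbance 0.66 hour after dosing. Primary screen in duplicate at 25 uM; hits rerun as concentration series to 50 uM, loss of signal versus DMSO baseline.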
# [2] = target: human Protein Tyrosine Phosphatase Non-receptor Type 6 (PTPN6), PTPN6 (gene 5777) (UniProt P29350); assay: NVS_ENZ_hPTPN6: NovaScreen (NVS) Enzymatic Assay for human Protein Tyrosine Phosphatase Non-receptor Type 6 (PTPN6) (AID 2283210)
# Procedure, shortened: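 Recombinant human PTPN6 from SF9 cells, enzyme activity followed by fluorescence after mobility-shift separation of substrate and product at 1.33 h. Chemicals first tested at a single 25 uM in duplicate, then confirmed across concentration series; loss of signal relative to DMSO.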
# [3] = target: human Vascular Endothelial Growth Factor Receptor 3 (VEGFR3), FLT4 (gene 2324) (UniProt P35916); assay: NVS_ENZ_hVEGFR3: NovaScreen (NVS) Enzymatic Assay for human Vascular Endothelial Growth Factor Receptor 3 (VEGFR3) (AID 2283229)
# Procedure, shortened: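 Chemicals first run in duplicate at 25 uM, with actives re-tested in concentration series to a top of 50 uM. Recombinant VEGFR3 activity measured after 1 h via fluorescence with mobility-shift product separation; inhibition fitted relative to DMSO.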
# [4] = target: human Vascular Endothelial Growth Factor Receptor 1 (VEGFR1), FLT1 (gene 2321) (UniProt P17948); assay: NVS_ENZ_hVEGFR1: NovaScreen (NVS) Enzymatic Assay for human Vascular Endothelial Growth Factor Receptor 1 (VEGFR1) (AID 2283226)
# Procedure, shortened: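 Kinase activity of recombinant human VEGFR1 was read by fluorescence after electrophoretic separation of product from substrate, 1 h post-dosing; initial duplicate single-point testing at 25 uM, followed by concentration-series follow-up, with DMSO as baseline.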
# [5] = target: human Protein Tyrosine Phosphatase Non-receptor Type 9 (PTPN9), PTPN9 (gene 5780) (UniProt P43378); assay: NVS_ENZ_hPTPN9: NovaScreen (NVS) Enzymatic Assay for human Protein Tyrosine Phosphatase Non-receptor Type 9 (PTPN9) (AID 2283209)
# Procedure, shortened: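 Sf9-expressed enzyme in a cell-free assay, fluorescence read 1.33 h after dosing with mobility-shift separation of substrate and product. Tested at 25 uM in duplicate, then up to 50 uM; signal loss versus DMSO.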
# [6] = target: human Sirtuin 2 (SIRT2), SIRT2 (gene 22933) (UniProt Q8IXJ6); assay: NVS_ENZ_hSIRT2: NovaScreen (NVS) Enzymatic Assay for human Sirtuin 2 (SIRT2) (AID 2283217)
# Procedure, shortened: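 Single-point duplicate screen at 25 uM, then concentration-response (max 50 uM) for chemicals passing threshold. Enzyme activity of recombinant human SIRT2 measured after 1 hr by fluorescence with mobility-shift separation of product; DMSO baseline.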
# [7] = target: human Vascular Endothelial Growth Factor Receptor 2 (VEGFR2), KDR (gene 3791) (UniProt P35968); assay: NVS_ENZ_hVEGFR2: NovaScreen (NVS) Enzymatic Assay for human Vascular Endothelial Growth Factor Receptor 2 (VEGFR2) (AID 2283230)
# Procedure, shortened: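 Cell-free recombinant VEGFR2 kinase, fluorescent substrate with electrophoretic mobility-shift separation; read 1 h after dosing. Screened at 25 uM in duplicate, hits to concentration-response up to 50 uM; loss-of-signal versus DMSO.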
# [8] = target: Tyrosine-protein phosphatase non-receptor type 14 (Homo sapiens) (UniProt Q15678); assay: NVS_ENZ_hPTPN14: NovaScreen (NVS) Enzymatic Assay for human Protein Tyrosine Phosphatase Non-receptor Type 14 (PTPN14) (AID 2283206)
# Procedure, shortened: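 Fluorescent substrate turnover by recombinant human PTPN14 was measured 0.5 h after compound addition, with substrate and product separated by mobility shift. Single-point screening at 25 uM, then concentration-response up to 50 uM for chemicals meeting threshold (e.g., 30% inhibition).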
# [9] = target: human SRC Proto-Oncogene, Non-receptor Tyrosine Kinase (SRC), SRC (gene 6714) (UniProt P12931); assay: NVS_ENZ_hSRC: NovaScreen (NVS) Enzymatic Assay for human SRC Proto-Oncogene, Non-receptor Tyrosine Kinase (SRC) (AID 2283223)
# Procedure, shortened: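 Compounds passing 30% inhibition at 25 uM (duplicate) were titrated to a top concentration of 50 uM. Enzyme activity read by fluorescence with mobility-shift substrate/product separation after 1 h; DMSO baseline.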
# [10] = target: human Protein Tyrosine Phosphatase Receptor Type C (PTPRC), PTPRC (gene 5788) (UniProt P08575); assay: NVS_ENZ_hPTPRC: NovaScreen (NVS) Enzymatic Assay for human Protein Tyrosine Phosphatase Receptor Type C (PTPRC) (AID 2283212)
# Procedure, shortened: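 Absorbance-based phosphatase activity of human PTPRC protein extracted from yeast was measured 1 h post-dosing. Compounds first tested at 25 uM in duplicate, then those passing threshold in singleton concentration series to 50 uM.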
# [11] = target: human Sirtuin 1 (SIRT1), SIRT1 (gene 23411) (UniProt Q96EB6); assay: NVS_ENZ_hSIRT1: NovaScreen (NVS) Enzymatic Assay for human Sirtuin 1 (SIRT1) (AID 2283219)
# Procedure, shortened: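 Cell-free recombinant SIRT1 with a fluorescent substrate; substrate and product separated by electrophoretic mobility shift and read by fluorescence intensity, 1 h after dosing. Primary screen at 25 uM in duplicate; hits re-run in concentration-response up to 50 uM, relative to DMSO.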
# [12] = target: rat Acetylcholinesterase (AChE), Ache (gene 83817) (UniProt P37136); assay: NVS_ENZ_rAChE: NovaScreen (NVS) Enzymatic Assay for rat Acetylcholinesterase (AChE) (AID 2283233)
# Procedure, shortened: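 Compounds first screened at 25 uM in duplicate, then those passing threshold tested in concentration series up to 50 uM, against AChE from rat brain membranes. Enzyme activity read by absorbance at 0.33 h; inhibition scored versus DMSO.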
# [13] = target: human Tyrosine Protein Kinase Receptor Tie-2 (Tie2), TEK (gene 7010) (UniProt Q02763); assay: NVS_ENZ_hTie2: NovaScreen (NVS) Enzymatic Assay for human Tyrosine Protein Kinase Receptor Tie-2 (Tie2) (AID 2283225)
# Procedure, shortened: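 Substrate and product were separated by mobility shift and detected by fluorescence after a 1-hour reaction with recombinant Tie2. Chemicals passing a 25 uM single-point screen were titrated to a maximum of 50 uM. Results were normalized to DMSO baseline.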
# Chain of sheep Cyclooxygenase-2 (Cox2), PTGS2 (gene 443460) (P79208 whole entry, looked up): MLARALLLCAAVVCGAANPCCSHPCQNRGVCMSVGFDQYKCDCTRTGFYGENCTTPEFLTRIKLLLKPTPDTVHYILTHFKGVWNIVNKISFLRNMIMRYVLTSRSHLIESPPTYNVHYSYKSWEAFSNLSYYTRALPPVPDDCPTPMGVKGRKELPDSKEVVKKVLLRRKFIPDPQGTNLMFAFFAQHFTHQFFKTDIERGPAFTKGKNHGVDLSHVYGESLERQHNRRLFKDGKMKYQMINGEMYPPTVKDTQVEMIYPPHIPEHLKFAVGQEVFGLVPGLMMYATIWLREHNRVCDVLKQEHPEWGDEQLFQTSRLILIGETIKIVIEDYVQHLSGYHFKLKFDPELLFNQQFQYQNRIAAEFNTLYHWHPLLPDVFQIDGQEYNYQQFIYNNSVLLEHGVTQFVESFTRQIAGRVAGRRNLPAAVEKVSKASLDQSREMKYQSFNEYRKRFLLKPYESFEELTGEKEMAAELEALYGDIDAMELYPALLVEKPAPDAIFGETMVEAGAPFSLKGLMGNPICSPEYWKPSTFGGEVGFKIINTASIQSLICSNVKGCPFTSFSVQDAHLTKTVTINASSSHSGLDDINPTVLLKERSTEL
# Chain of human Vascular Endothelial Growth Factor Receptor 2 (VEGFR2), KDR (gene 3791) (P35968 whole entry, looked up): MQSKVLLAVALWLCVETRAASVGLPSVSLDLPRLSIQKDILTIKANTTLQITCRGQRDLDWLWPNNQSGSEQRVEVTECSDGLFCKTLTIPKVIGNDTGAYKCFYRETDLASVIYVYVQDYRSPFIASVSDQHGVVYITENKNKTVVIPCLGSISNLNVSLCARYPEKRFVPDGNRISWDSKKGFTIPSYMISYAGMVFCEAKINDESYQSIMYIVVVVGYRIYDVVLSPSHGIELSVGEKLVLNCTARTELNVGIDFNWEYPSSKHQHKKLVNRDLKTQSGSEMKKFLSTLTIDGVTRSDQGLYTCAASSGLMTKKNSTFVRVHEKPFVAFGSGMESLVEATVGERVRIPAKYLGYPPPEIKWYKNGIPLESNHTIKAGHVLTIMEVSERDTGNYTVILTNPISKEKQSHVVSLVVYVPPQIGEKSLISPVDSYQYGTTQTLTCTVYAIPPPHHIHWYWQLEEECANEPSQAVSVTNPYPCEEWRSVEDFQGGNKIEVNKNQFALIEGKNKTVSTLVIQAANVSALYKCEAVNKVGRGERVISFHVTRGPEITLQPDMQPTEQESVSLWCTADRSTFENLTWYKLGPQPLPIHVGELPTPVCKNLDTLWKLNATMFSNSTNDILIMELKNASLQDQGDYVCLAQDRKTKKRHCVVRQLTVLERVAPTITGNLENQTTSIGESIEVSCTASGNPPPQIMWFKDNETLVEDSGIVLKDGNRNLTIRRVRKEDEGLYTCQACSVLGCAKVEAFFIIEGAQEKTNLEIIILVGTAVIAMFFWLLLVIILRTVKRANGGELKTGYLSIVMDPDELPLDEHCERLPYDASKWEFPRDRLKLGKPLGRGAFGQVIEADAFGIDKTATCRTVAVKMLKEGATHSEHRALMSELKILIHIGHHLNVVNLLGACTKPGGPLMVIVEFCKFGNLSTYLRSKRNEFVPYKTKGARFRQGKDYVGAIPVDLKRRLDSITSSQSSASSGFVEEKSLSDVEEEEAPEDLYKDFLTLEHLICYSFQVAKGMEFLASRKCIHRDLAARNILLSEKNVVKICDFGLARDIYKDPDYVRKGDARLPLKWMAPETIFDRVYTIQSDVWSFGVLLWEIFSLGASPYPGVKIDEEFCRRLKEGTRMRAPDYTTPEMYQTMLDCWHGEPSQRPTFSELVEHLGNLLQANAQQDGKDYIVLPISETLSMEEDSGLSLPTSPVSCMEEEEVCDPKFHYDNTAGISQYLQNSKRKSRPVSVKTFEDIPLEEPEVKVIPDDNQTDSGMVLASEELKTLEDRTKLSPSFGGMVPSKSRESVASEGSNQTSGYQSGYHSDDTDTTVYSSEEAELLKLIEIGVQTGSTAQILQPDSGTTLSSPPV
# Chain of human Protein Tyrosine Phosphatase Non-receptor Type 6 (PTPN6), PTPN6 (gene 5777) (P29350 whole entry, looked up): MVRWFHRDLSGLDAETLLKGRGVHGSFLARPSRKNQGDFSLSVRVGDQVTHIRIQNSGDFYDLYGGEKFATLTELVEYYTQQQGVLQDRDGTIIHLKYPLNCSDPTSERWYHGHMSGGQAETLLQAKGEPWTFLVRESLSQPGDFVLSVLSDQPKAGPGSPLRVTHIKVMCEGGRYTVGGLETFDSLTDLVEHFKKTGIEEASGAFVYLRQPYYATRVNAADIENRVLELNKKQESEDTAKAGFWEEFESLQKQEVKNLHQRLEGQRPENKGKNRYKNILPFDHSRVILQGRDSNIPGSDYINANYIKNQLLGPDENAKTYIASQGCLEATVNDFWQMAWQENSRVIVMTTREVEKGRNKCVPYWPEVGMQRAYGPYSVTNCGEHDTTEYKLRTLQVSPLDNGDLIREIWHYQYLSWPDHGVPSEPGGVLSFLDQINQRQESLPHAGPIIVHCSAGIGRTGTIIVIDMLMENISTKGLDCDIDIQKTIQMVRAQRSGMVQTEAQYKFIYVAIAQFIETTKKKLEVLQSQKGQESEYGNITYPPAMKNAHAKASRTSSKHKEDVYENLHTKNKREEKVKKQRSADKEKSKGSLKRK
# Chain of human Vascular Endothelial Growth Factor Receptor 1 (VEGFR1), FLT1 (gene 2321) (P17948 whole entry, looked up): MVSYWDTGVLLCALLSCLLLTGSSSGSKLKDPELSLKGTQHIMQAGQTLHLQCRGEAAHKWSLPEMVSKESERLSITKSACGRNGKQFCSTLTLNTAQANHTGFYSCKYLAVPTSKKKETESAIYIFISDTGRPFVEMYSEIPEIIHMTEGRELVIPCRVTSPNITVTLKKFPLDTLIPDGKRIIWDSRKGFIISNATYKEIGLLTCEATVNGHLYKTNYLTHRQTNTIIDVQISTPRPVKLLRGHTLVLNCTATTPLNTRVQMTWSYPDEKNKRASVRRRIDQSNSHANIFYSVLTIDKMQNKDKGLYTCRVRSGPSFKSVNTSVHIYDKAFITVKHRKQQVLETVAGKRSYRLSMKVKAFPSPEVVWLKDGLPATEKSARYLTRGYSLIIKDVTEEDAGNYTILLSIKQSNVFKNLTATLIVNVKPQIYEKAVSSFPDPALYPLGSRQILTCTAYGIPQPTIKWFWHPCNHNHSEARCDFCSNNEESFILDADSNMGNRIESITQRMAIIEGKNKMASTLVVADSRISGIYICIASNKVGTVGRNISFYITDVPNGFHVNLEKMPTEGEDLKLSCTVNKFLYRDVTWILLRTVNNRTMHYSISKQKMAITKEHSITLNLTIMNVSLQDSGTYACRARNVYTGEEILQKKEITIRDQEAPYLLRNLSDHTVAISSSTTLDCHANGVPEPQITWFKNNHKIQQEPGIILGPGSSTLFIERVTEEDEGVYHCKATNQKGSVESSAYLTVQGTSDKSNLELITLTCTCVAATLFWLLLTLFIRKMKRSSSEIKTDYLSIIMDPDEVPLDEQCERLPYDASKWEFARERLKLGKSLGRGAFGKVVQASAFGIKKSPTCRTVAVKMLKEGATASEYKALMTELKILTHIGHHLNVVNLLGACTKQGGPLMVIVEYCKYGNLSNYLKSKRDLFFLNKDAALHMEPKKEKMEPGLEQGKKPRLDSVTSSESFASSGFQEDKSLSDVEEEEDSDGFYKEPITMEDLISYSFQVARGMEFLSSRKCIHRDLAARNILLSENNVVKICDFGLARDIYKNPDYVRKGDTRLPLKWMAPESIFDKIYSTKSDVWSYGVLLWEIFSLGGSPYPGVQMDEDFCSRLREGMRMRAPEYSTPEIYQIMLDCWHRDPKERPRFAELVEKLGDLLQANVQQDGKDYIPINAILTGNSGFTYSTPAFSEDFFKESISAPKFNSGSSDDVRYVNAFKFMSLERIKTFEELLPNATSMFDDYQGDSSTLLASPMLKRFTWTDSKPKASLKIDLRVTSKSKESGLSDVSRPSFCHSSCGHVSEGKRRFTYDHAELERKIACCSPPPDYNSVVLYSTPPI
# Chain of human SRC Proto-Oncogene, Non-receptor Tyrosine Kinase (SRC), SRC (gene 6714) (P12931 whole entry, looked up): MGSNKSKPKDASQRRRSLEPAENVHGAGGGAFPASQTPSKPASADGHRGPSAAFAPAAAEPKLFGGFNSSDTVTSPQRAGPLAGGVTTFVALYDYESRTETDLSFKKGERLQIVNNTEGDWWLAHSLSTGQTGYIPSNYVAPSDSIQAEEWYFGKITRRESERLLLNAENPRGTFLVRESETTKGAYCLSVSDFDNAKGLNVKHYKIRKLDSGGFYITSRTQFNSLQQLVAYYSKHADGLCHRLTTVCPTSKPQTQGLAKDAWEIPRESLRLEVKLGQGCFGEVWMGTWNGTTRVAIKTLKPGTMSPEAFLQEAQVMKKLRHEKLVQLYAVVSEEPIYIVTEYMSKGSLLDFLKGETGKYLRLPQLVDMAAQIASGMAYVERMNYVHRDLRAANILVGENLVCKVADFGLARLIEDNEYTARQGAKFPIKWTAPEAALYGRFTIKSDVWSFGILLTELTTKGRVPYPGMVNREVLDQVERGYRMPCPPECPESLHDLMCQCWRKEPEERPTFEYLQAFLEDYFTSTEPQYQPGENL
# Chain of human Sirtuin 2 (SIRT2), SIRT2 (gene 22933) (Q8IXJ6 whole entry, looked up): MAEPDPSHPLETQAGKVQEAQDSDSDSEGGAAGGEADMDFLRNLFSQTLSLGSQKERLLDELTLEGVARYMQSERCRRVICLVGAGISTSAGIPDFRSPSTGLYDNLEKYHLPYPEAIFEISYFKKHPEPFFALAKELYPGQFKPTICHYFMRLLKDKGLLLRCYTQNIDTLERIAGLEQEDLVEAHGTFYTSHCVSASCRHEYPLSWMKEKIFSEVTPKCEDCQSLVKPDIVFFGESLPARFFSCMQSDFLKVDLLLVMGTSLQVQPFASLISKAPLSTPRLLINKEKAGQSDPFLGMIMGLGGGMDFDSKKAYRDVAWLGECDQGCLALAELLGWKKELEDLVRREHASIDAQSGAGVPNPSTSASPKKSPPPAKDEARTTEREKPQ
smiles,measurement,setting,value
CC(C)(OO)c1ccccc1,AC50,[1],6.28 µM (active)
Cn1sc(Cl)cc1=O,outcome,[2],inactive
Clc1ccc(C2(Cn3cncn3)CC(Br)CO2)c(Cl)c1 (stereo not drawn),outcome,[3],inactive
Nc1ncc([N+](=O)[O-])s1,AC50,[4],40.4 µM (active)
CC(C)(C)CC(C)(C)c1ccc(O)cc1,outcome,[5],inactive
same,outcome,[6],inactive
same,outcome,[7],inactive
same,outcome,[1],inactive
ClC1(Cl)C2(Cl)C3(Cl)C4(Cl)C(Cl)(Cl)C5(Cl)C3(Cl)C1(Cl)C5(Cl)C24Cl (stereo not drawn),outcome,[8],inactive
same,outcome,[9],inactive
same,outcome,[1],inactive
COc1cc(OC)nc(NC(=O)NS(=O)(=O)c2ncccc2C(=O)N(C)C)n1,outcome,[1],inactive
COP(=S)(OC)Oc1cc(Cl)c(Cl)cc1Cl,outcome,[4],inactive
CCOP(=S)(OCC)Oc1nc(Cl)c(Cl)cc1Cl,outcome,[2],inactive
O=C(O)C(Cl)(Cl)Cl,outcome,[2],inactive
same,outcome,[10],inactive
CCC(C)(C)c1ccc(O)c(C(C)(C)CC)c1,outcome,[11],inactive
same,outcome,[7],inactive
O=C1C2(Cl)C3(Cl)C4(Cl)C(Cl)(Cl)C5(Cl)C3(Cl)C1(Cl)C5(Cl)C24Cl (stereo not drawn),outcome,[7],inactive
COc1cc2c(cc1OC)[C@@]13CCN4CC5=CCO[C@H]6CC(=O)N2[C@H]1[C@H]6[C@H]5C[C@H]43,AC50,[12],18.1 µM (active)
CCOP(=S)(OCC)SCSP(=S)(OCC)OCC,outcome,[2],inactive
COP(=S)(OC)Oc1ccc(Sc2ccc(OP(=S)(OC)OC)cc2)cc1,outcome,[13],inactive
same,outcome,[7],inactive

# Reference: PubChem BioAssay (EPA / NIEHS)
